# TEAD-YAP block: TEAD-YAP interaction inhibition; hit rate 1.4% among 640,000; inhibition, % at 9.12 µM; HEK-TIYL cells, TEAD-Gal4/YAP UAS-luciferase luminescence; in the data active means inhibition above about 32%;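 further: 0% = median of test compound wells and 100% = reference inhibitor wells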
# FBW7 act: activators of human E3 ligase FBW7; Q969H0; AlphaScreen FBW7–phospho-cyclin E peptide binding, activator screen; normalized activity (activation), % at 26.1 µM; hit rate 0.13% among 650,000; AID 1259310; in the data active means normalized activity above about 1.9%;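 further: purified mutant Fbw7 with reduced substrate affinity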
# Target sequence (Q969H0 whole entry, looked up): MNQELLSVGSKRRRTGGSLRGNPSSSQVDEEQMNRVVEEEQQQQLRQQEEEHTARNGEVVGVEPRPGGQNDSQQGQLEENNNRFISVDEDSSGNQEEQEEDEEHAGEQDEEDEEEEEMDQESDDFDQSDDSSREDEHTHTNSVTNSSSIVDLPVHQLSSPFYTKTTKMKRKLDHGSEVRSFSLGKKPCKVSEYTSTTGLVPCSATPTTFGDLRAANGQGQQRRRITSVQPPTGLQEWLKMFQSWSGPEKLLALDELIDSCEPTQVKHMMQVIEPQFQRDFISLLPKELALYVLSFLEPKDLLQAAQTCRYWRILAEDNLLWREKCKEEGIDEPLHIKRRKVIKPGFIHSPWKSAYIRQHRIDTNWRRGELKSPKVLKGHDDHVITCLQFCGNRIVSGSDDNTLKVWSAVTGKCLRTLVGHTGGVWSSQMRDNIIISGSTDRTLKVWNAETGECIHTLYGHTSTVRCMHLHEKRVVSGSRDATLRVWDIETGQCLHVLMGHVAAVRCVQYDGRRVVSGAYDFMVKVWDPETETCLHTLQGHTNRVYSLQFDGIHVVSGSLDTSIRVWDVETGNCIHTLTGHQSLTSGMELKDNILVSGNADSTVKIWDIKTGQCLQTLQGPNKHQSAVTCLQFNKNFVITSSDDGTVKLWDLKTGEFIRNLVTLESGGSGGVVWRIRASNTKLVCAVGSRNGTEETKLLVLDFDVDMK
# MITF primary: inhibitors of human MITF | O75030 | AlphaScreen MITF homodimerization, bead proximity signal | inhibition, % at 2.6 µM | hit rate 0.91% among 650,000 | AID 1259374; in the data active means inhibition above about 50%;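 further: 0% = vehicle wells with protein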
# GPR151 ag: activates the human receptor GPR151. PathHunter beta-arrestin GPR151 cells, luminescence. activation, % at 11.2 µM. hit rate 1% among 650,000. AID 1508602; in the data active means activation above about 4.9%;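 further: 0% = median of compound wells and 100% = cells with positive control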
# Starred values were filed as active, the others as inactive; ! = repeats disagree. Only some compounds are listed: those with a hit (about 3.5% of all), similar ones and a draw of the others.
SMILES,TEAD-YAP block,FBW7 act,MITF primary,GPR151 ag
OC1CCC(Nc2nccn3c(-c4ccc(F)cc4)cnc23)CC1 (configuration not stated),-6,0,3,-1
N/C(=N\N=C\c1cccc([N+](=O)[O-])c1)c1ccccn1,43*,0,-2,-4
C=CCn1c(COc2ccccc2Cl)nnc1SCC(=O)NC1CCCC1,4,1,19,0
O=C(Nc1nnc(-c2ccc(F)cc2)o1)c1ccc(Cl)cc1,9,0,-14,0
O=c1c2ccccc2cnn1-c1ccc(Cl)c(Cl)c1,-27,0,11,1
Cc1ccc2c(c1)C(C)CC(C)(C)N2C(=O)CSc1ncccn1 (configuration not stated),-21,0,18,-1
COc1cccc(C(=O)Nc2cccc(OC(=O)c3ccc(Br)cc3)c2)c1,44*,0,3,-2
CC(C)(C)c1ccc(C(=O)Nc2sccc2C(N)=O)cc1,69*,0,-4,-6
O=C(NCCOc1cccnc1)c1ccc(OC2CCN(CCc3ccccc3)CC2)cc1,42*,0,17,-2
c1ccc(Nc2nc(NCc3nc4ccccc4[nH]3)c3ncn(-c4ccsc4)c3n2)nc1,78*,0,11,1
COc1cc(CNc2ccc(-c3cccc(C(C)=O)c3)cn2)cc(OC)c1OC,34*,0,13,2
O=C(CSc1nnc(-c2ccccc2O)n1-c1ccccc1)Nc1nccs1,54*,0,2,-1
Cc1cnc(Nc2ccncn2)nc1NCc1cccc(C(F)(F)F)c1,29,0,-6,0
COc1ccc(CNC(=O)N2CCN(Cc3nc(-c4ccco4)cs3)CC2)cc1OC,54*,0,0,2
CCC(=O)Oc1ccc(-c2nc(-c3ccc(OC)cc3)no2)cc1,44*,0,1,-7
CC(C)Oc1ccc(Br)cc1C(=O)N/N=C/c1ccc(O)cc1,3,0,-3,0
Cc1nc(NC(=O)/C=C/c2ccccc2)sc1C(=O)NCc1ccccc1,-5,0,2,1
O=C(Nc1ccc2c(c1)oc1ccccc12)c1cccc(Cl)c1Cl,-25,0,8,-1
CCOc1cc(/C=N/NC(=O)c2cc(O)c(O)c(O)c2)ccc1O,-4,0,82*,1
CN(C)CCCN(C(=O)c1ccc(Br)s1)c1nc2c(F)cc(F)cc2s1,-9,3.2*,-6,3
CCOc1cc(S(=O)(=O)NCc2ccncc2)ccc1Cl,52*,0,8,1
CC(=O)Nc1ccc(OCC(O)CNC(C)(C)CC(C)(C)C)cc1 (configuration not stated),15,0,7,1
O=C(CCc1nnc(Cc2c[nH]c3ccccc23)o1)NCCn1ccc2ccccc21,0,2.3*,12,0
O=C(Cc1ccc2c(c1)OCCO2)c1ccc(O)cc1O,4,0,9,-1
O=C(COc1ccccc1-c1ccccc1)N/N=C/c1ccccn1,51*,0,12,1
SMILES,TEAD-YAP block,FBW7 act,MITF primary,GPR151 ag
CCCCOc1ccc(C2=N/C(=C\c3ccc(C)cc3)C(=O)O2)cc1,4,0,9,1
N#CCC(=O)N/N=C/c1ccc(N2CCOCC2)o1,0,0,54*,-1
CC(C)n1c(NCCN2CCOCC2)nc2c(Nc3ccccc3)ncnc21,41*,0,3,-4
COc1cc(OC)c(OC)cc1CN1CCC(O)CC1,16,0,22,1
COc1cc(-c2nc3s/c(=C\C4=Cc5ccccc5OC4)c(=O)n3n2)cc(OC)c1OC,6,0,10,-1
O=c1[nH]c(=S)n(-c2ccccc2)c(O)c1/C=C1\C=CC=N1,-8,0,-7,0
CCc1ccc2oc(-c3ccc(NC(C)=O)cc3)nc2c1,-70,1,6,1
Clc1ccc2nc(C3CCN(Cc4nnnn4C4CCCC4)CC3)[nH]c2c1,37*,0,3,-1
Cc1cnc(Nc2ccncc2)nc1NCc1cccc(C(F)(F)F)c1,45*,0,7,2
COc1ccc(/C=C2\C=C(c3ccccc3)N(c3cc(C)ccc3C)C2=O)cc1,42*,0,-9,0
COc1cccc(CNC(=O)Nc2ccc(-c3cn[nH]c3)cc2N(C)CCO)c1,54*,0,40,-1
O=[N+]([O-])c1ccccc1CN1CCC(O)CC1,-9,0,21,1
Nc1nc(NCc2ccccc2)cc(-c2ccc3[nH]ccc3c2)n1,34*,0,0,-1
COc1ccc(C(=O)/C=C/c2cccc(F)c2)cc1,-46,-1,-3,1
O=S(=O)(NCC1CCCO1)c1ccc(Oc2ccc(S(=O)(=O)NCC3CCCO3)cc2)cc1 (configuration not stated),59*,0,15,0
COc1ccc2c(c1)c1nc(N(C)C)nc3c1n2CCN3C,88*,0,12,0
CC(O)CNCC(O)COc1cc(Cl)ccc1Cl (configuration not stated),-3,0,-8,0
CCCS(=O)(=O)c1c(S(=O)(=O)CCC)c2c(C)cccn2c1C(=O)c1ccc(Br)cc1,8,0,-8,0
O=C(COc1ccc(Cl)cc1)Nc1nc(-c2ccc([N+](=O)[O-])cc2)cs1,-1,0,-7,0
Cc1cc(C)cc(NC(=O)C(C)N2C(=O)c3ccccc3C2=O)c1 (configuration not stated),1,0,0,2
COc1ccc(/C=C2\Oc3cc(OC(=O)c4cccnc4)ccc3C2=O)cc1,41*,0,21,0
CCC(CO)Nc1ccc2ncc(-c3cccc(NS(C)(=O)=O)c3)n2n1 (configuration not stated),37*,0,-9,1
CCCCOc1ccc(CSCCN)cc1,46*,0,3,-1
Cc1ccc(N(CC(=O)NCc2ccc(F)cc2)C(=O)c2ccco2)cc1,3,0,8,0
Cc1ccc(Oc2ncnc3c2cnn3-c2ccccc2)cc1,51*,0,8,1
SMILES,TEAD-YAP block,FBW7 act,MITF primary,GPR151 ag
O=C(Nc1ccc2c(c1)OCCO2)c1cc(Br)cc(Br)c1I,47*,0,0,0
CCC(C)c1ccccc1NC(=O)c1ccncc1 (configuration not stated),1,0,-12,1
COc1cc(C(Nc2cccc(C)n2)c2ccc3ccc(C)nc3c2O)cc(OC)c1O (configuration not stated),33*,0,3,2
COc1cc([N+](=O)[O-])cc(/C=N/NC(=O)Cn2nnc3ccccc32)c1O,5,0,-33,0
Cc1ncn(-c2ccc(Nc3ncc4cccc(-c5ccncc5)c4n3)cc2)n1,45*,1,4,2
CC(=O)NC1C(=O)N(CCc2ccccc2)c2c(C)ccc(Cl)c21 (configuration not stated),14,0,3,2
CCOc1ccccc1OCC(=O)N/N=C(\CCC(=O)O)c1ccccc1,59*,0,-5,0
CC(C)n1c(Nc2ccccn2)nc2c(NCCOc3ccccc3)ncnc21,-29,0,-1,2

# Bioassay records as filed in PubChem BioAssay.
